Only some compounds are listed: those with a hit (about 21% of all), similar ones and a draw of the others.
Cycloheximide cs – Cycloheximide Counterscreen for Small Molecule Inhibitors of Shiga Toxin; cell reporter, cycloheximide protein synthesis inhibition counterscreen; max response, %; hit rate 12% among 300,000; AID 2314, 2010; in the data active means max response mostly above about 13%, no sharp cut-off; inactive means mostly below about 14%; further: read at 38.3 µM for the half of the compounds with a filed dose; 0% is about no effect
Pf growth 48h – Primary qHTS for delayed death inhibitors of the malarial parasite plastid, 48 hour incubation. P. falciparum luciferase growth in erythrocytes, 48 h. Potency, µM (titrated, usually from 28.7 µM), inactives show at the highest dose activity change, negative = inhibition, hits mostly inhibitors. hit rate 5.9% among 310,000. AID 504832, 2011; further: potency means the concentration at half of the fitted maximal effect; on the % scale 0 is the no-effect control and ±100 the full control effect
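Cell-based growth assay: transgenic P. falciparum expressing firefly luciferase, cultured in red cells within RPMI 1640 containing 0.5% w/v Albumax, 24 mM bicarbonate and gentamycin. A drop in luciferase activity indicates inhibition.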
HCV inhibitor – qHTS Assay for Inhibitors of Hepatitis C Virus (HCV); hit rate 3.4% among 340,000; AID 651820, 2012; Huh7.5.1 HCVcc-Cre infection, luciferase reporter, 44 h; Potency, µM (titrated, usually from 41.8 µM), for inactives: at the highest dose activity change, negative = inhibition, actives largely listed as inhibitors; further: potency means the concentration at half of the fitted maximal effect; on the % scale 0 is the no-effect control and ±100 the full control effect
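Cells seeded at 1,000/well and cultured 4 h, then compounds added followed by HCVcc-Cre virus (~0.5 moi). After 44 h further culture, luciferase substrate was added, plates held 15 min at room temperature, and luminescence read for 15 sec.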
AMA1 RON2 block – qHTS for Inhibitors of AMA1-RON; Towards Development of Antimalarial Drug Lead: Primary Screen; Plasmodium falciparum AMA1 (3D7) - RON2 peptide interaction; AlphaScreen AMA1-biotinylated RON2 peptide binding; Potency, µM (titrated, usually from 58.2 µM), for the others: at the highest dose activity change, negative = inhibition, hits mostly inhibitors; hit rate 0.2% among 360,000;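 further: potency means the concentration at half of the fitted maximal effect; 0% = vehicle wells and -100% = peptide control; nearly all actives have a fitted effect of over 45% in size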
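AMA1 (3D7) with his tag at 25 nM final met compounds first, then biotinylated RON2 peptide at 25 nM; detection used donor plus acceptor beads, 10 µg/mL apiece, read by AlphaScreen after 30 min at room temperature.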
Shiga inhibitor – A qHTS for Small Molecule Inhibitors of Shiga Toxin. inhibition, % at 38.7 µM. Vero cells, Shiga toxin protein synthesis inhibition reporter. hit rate 9.2% among 290,000; in the data active means inhibition mostly above about 28%, no sharp cut-off; inactive means mostly below about 43%; further: 0% is about no effect
Pf growth 96h – Primary qHTS for delayed death inhibitors of the malarial parasite plastid, 96 hour incubation. hit rate 6.9% among 320,000. Potency, µM (doses to about 28.7 µM), for inactives: at the highest dose activity change, negative = inhibition, most hits filed as inhibitors. P. falciparum luciferase reporter growth, 96 h. AID 504834, 2011; further: potency means the concentration at half of the fitted maximal effect; on the % scale 0 is the no-effect control and ±100 the full control effect
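Erythrocytes infected with luciferase-expressing P. falciparum were dispensed at 2% hematocrit and 0.05% parasitemia (final), then incubated with compounds 96 hours at 37 C in 5% CO2. Luminescence after detection reagent addition reported growth.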
* hit, by the source's call; i = inactive; ? = inconclusive; . = no result shown; [ ] = dose if it differs, or a comment. Unless noted, the call rests on the fitted dose curve; in most records, active means well fitted curve in the direction sought with a large enough effect; inconclusive means small, poorly fitted or top-dose-only effect, or another doubt; inactive means no such curve, though single readings can be large; an effect the other way counts as inactive or inconclusive.

SMILES	Cycloheximide cs	Pf growth 48h	HCV inhibitor	AMA1 RON2 block	Shiga inhibitor	Pf growth 96h
C[C@]12c3[nH]c4ccc(Cl)cc4c3CCN1C(=O)[C@@H](CC(=O)NCc1cccc(C(F)(F)F)c1)C[C@@H]2C(=O)N1CCCCC1	.	.	25µM*	-1%	.	.
COc1ccc(OCC(=O)Nc2c3c(nn2C(C)(C)C)CSC3)cc1	3	51%	-18%	4%	14	-35%
CCOC(=O)C1(CCOc2ccccc2)CCN(Cc2ccc(O)c(OCC)c2)CC1	-4	15µM*	?	-7%	-47	-24%
Nc1nonc1-n1nnc(C(=O)N/N=C/c2ccc(OCc3ccccc3)cc2)c1COc1ccc(F)cc1	8	?	?	4%	11	?
O=S(=O)(Cc1ccccc1)N1CCNCC1	-2	40%	11%	19%	-8	1%
NC1=CC(=O)C(=O)c2ccccc21	.	.	?	-2%	.	.
CCOc1ccccc1C(=O)NC(C)c1ccc(-n2ccnc2)cc1 (centres undefined)	1	?	?	4%	-21	8.3µM*
COc1ccc(C(=O)COc2ccccc2C#N)cc1	28*	80%	?	4%	60*	51%
COc1ccc(S(=O)(=O)N2CCCN(Cc3cccc(F)c3)CC2)cc1	-2	19%	10%	-4%	18	12µM*
O=C(Nc1ccc(Cl)cc1)Nc1ccccc1Sc1ncc([N+](=O)[O-])s1	34*	2.6µM*	-18%	72%	63*	40%
CCOC(=O)C(=O)Nc1ccc2c(c1)OCO2	13	31%	10%	-8%	35	35%
CSc1ccccc1C(=O)C1CCCN(C(=O)c2ccc(N3CCOCC3)cc2)C1 (centres undefined)	17*	-14%	?	10%	34*	10µM*
O=c1c2c([nH]n1-c1ccccc1)CCCC2	1	-3%	16%	-13%	27	3%
Cn1nc(C(=O)OCC(=O)Nc2cc(Cl)ccc2C#N)c2ccccc2c1=O	.	7%	-2%	-1%	.	-20%
CCN1CCc2c(OCC(=O)Nc3ccc4c(c3)OCCO4)cccc2C1=O	-7	-40%[1.15 µM]	.	.	-3	6.6µM*
Cc1cccc(NC(=O)Cc2noc3ccccc23)c1C	22	32%	19%	-10%	34*	32%
Cc1ccc2oc(C(=O)NCCC3CCCCO3)c(C)c2c1 (centres undefined)	26*	178%	-1%	16%	63*	?
Oc1ccccc1C=NN=Cc1c(O)ccc2ccccc12	.	.	-3%	29%	.	.
N=C1c2ccccc2CN1NC(=O)C1CC1	-1	0%	33%	7%	-13	-1%
COc1ccccc1N(C)S(=O)(=O)c1ccc(C(=O)N2CCC2)cc1	.	1%	-28%	-4%	.	11%
Cc1cc(C(=O)N/N=C/c2ccc([N+](=O)[O-])s2)c2ccccc2n1	-2	4.7µM*	11µM*	4%	1	6%
COc1cc(-c2cc(C(=O)Nc3cccc(S(=O)(=O)N(C)C)c3)c3ccccc3n2)cc(OC)c1OC	-5	?	?	1%	-5	?
Cc1ccc(NC(=O)COc2cccc3c2OC(C)(C)C3)c(O)c1	.	10µM*	?	-2%	.	?
CCCn1nnc(NC(=S)NC(=O)c2cccs2)n1	8	40%	1%	59%	3	-79%
C/C=C(\C)C(=O)NCCN1C2=NC[C@@H](C)N2C[C@H]1Cc1ccc(O)cc1	1	51%	-11%	6%	14	50%
SMILES	Cycloheximide cs	Pf growth 48h	HCV inhibitor	AMA1 RON2 block	Shiga inhibitor	Pf growth 96h
COc1ccc(CC(=O)O/N=C(\N)c2ccc(OC)cc2)cc1	64*	32%	-12%	49%	71*	22%
c1ccc2c(c1)nnn2-c1ncnc2sc3c(c12)CCCC3	14*	0%	.	12%	28	3.3µM*
CN1CCN(C(=S)SCc2nc(N)nc(Nc3ccc(F)cc3)n2)CC1	19*	?	-3%	-1%	21	i
C/C(=N\Nc1ccccn1)c1ccc(S(=O)(=O)NCc2ccco2)cc1	44*	0%	0%	-9%	81*	4%
N#Cc1c2ccc(OCC(=O)NCc3ccco3)cc2n2ccccc12	-5	?	?	0%	-5	?
NC(=O)CSc1ncc(-c2ccc([N+](=O)[O-])cc2)[nH]1	19	35%	-7%	-7%	45	13%
CC(C)OC(=O)N(C)C[C@@H]1OCc2cnnn2CCCC(=O)N([C@@H](C)CO)C[C@H]1C	.	.	.	-3%	.	.
Cc1cc(NC(=O)Nc2ccccc2F)ccc1Br	55*	427%	13µM*	-8%	77*	?
CC(=O)Nc1ccccc1Nc1cc(C#N)c(C#N)cc1[N+](=O)[O-]	-2	?	?	10%	-27	7.4µM*
O=C(NC1CC1)c1sc2ccccc2c1Cl	32*	66%	-7%	-13%	59*	0%
COc1ccc(Oc2ccc(S(=O)(=O)N3CCCCC3)cc2S(=O)(=O)N2CCCCC2)cc1	0	10µM*	?	-3%	6	?
COc1cccc(-c2ccc(-c3noc(-c4ccccc4F)n3)c(OC)n2)c1	3	9%	?	6%	25	2%
O=C1CCCC(O)=C1C=Nc1ccc(O)cc1	13	66%	12%	-8%	32	0%
c1cncc(-c2nc3cc(Cc4ccc5oc(-c6cccnc6)nc5c4)ccc3o2)c1	14	13%	.	.	17	?
COc1ccc(C2c3ccsc3CCN2C(=O)NC(C)(C)C)cc1 (centres undefined)	-1	-9%	22µM*	12%	3	?
O=c1cc(-c2ccccc2)[nH][nH]1	1	-4%	23%	-6%	14	-13%
COCCN(C(=S)Nc1ccc(C)cc1C)C(C)c1ccco1 (centres undefined)	19*	?	?	-13%	15	7%
Cc1csc(NC(=O)c2cccc(S(=O)(=O)N3CCCCC3)c2)n1	-2	?	-1%	-4%	-9	?
Cc1ccc(C2C=C(c3ccccc3OC(F)F)Nc3ncnn32)cc1 (centres undefined)	-1	?	-10%	21%	-8	?
